The values below come from PubChem BioAssay (NCATS).

Results filed as inconclusive are left out. A call without a number means that no potency is given here. The source made the active and inactive calls. Calls follow the shape of the dose curve; as a rule, active = well fitted curve in the direction sought with a large enough effect; inconclusive = small, poorly fitted or top-dose-only effect, or another doubt; inactive = no such curve, though single readings can be large; an effect the other way counts as inactive or inconclusive.
Potency is read from the fitted curve at half-maximal effect.

The first assay deals with NIH3T3. Description: Cytotoxic Profiling of Annotated Libraries Using Quantitative High-Throughput Screening (AID 1296008). Also: nearly all actives have a fitted effect of over 60% in size. Particulars: Five cell lines viability, CellTiter-Glo ATP luminescence, 48-72 h; max response: hits give low values. Summed up: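 Compounds were pin-transferred onto cells and incubated 48 or 72 hr at 37 degree Celsius, 95% humidity. CellTiter-Glo was added, plates sat 10 min at room temperature, then ATP-coupled luminescence was imaged as the viability read-out.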
On to `CNCCN(C)Cc1cn[nH]c1-c1ccc(OC2CC(OCCC3CCOCC3)C2)cc1` (stereo unspecified), for which the max response is -20% (inactive).

Take `CC1(CO)CCCC2(C)C1C(OC(=O)c1ccccc1)C=C1C(=O)OCC12O` (stereo unspecified): the Potency is 12.8 µM (active).

For the compound `Nc1nc(NCC2CCC(CNS(=O)(=O)c3cccc4ccccc34)CC2)nc2ccccc12` (stereo unspecified), the Potency is 20.6 µM (active).

Turning to `Cc1cc(N=Nc2ccc(S(=O)(=O)Nc3ccccn3)cc2)c(N)cc1O`, the Potency was 8.2 µM (active).

Take `C=CC(=O)N1CCN(C(=O)c2cc(-c3cc(Cl)ccc3Cl)c(Cl)cc2OC)CC1`: the max response was -20.9% (inactive).

With `Cc1cc(C)c(-c2csc(NC(=O)c3ccccc3)n2)c(C)c1`, the Potency was 8.2 µM (active).

As to `COc1cc(N2CCN(C(C)=O)CC2)ccc1Nc1ncc(Cl)c(Nc2ccc(N3CCN(C(C)=O)CC3)cc2OC)n1`, the Potency was 4.11 µM (active).

As to `CN(CC(=O)N(Cc1ccc(C2CCCCC2)cc1)c1ccc(C(=O)O)cc1)S(=O)(=O)c1c(F)c(F)c(F)c(F)c1F`, the Potency was 6.51 µM (active).

For the compound `CC1OC2O[C@H]3[C@@H](OCC(O)[C@H]3O)OC(=O)C34CCC(C)(C)CC3C3=CCC5C6(C)CC(O)C(OC7OC(CO)C(O)C(O)C7O[C@@H]7OC[C@H](OC(=O)CC(C)(O)CC(=O)OC1C(OC1OCC(O)C(O)C1O)C2O)[C@@H](O)[C@H]7O)C(C)(CO)C6CCC5(C)C3(C)CC4` (stereo partly specified), the max response is -22% (inactive).

`COCCNCc1ccc(-c2cc3nccc(Oc4ccc(NC(=S)NC(=O)Cc5ccc(F)cc5)cc4F)c3s2)nc1`: the Potency was 6.51 µM (active).

As for `Cc1cc(CS(=O)(=O)c2ccccc2)cc(OCc2ccc(CN3CCC[C@@H]3CO)cc2)c1`, the Potency was 20.6 µM (active).

For the next assay, the system named is C33A. Put plainly: Primary qHTS to identify gynecologic anti-cancer compounds using libraries of approved drugs and bioactive compounds (AID 1345084). Also: nearly all actives have a fitted effect of over 55% in size. As to conditions: Gynecologic cancer cell panel viability, ATPlite luminescence, 48 h; series mostly up to 57.5 µM. In short, it runs like this:
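Cells, 1,000 per well, plated 16 h, then exposed 48 h at 37 C to compounds. Viability by ATPlite luminescence after 15 min at room temperature.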
As for `CN[C@@H]1[C@@H](O)[C@@H](O[C@@H]2[C@@H](O)[C@H](O[C@H]3O[C@@H]([C@@H](C)NC)CC[C@H]3N)[C@@H](N)C[C@H]2N)OC[C@]1(C)O`, the Potency result was “inactive”.

For the compound `C[N+]1(C)[C@@H]2CC[C@H]1CC(OC(=O)C(O)c1ccccc1)C2` (stereo partly specified), the Potency result is “inactive”.

For the compound `CCNC(=O)[C@@H]1CCCN1C(=O)[C@H](CCCN=C(N)N)NC(=O)[C@H](CC(C)C)NC(=O)[C@@H](CC(C)C)NC(=O)[C@H](Cc1ccc(O)cc1)NC(=O)[C@H](CO)NC(=O)[C@H](Cc1c[nH]c2ccccc12)NC(=O)[C@H](Cc1cnc[nH]1)NC(=O)[C@@H]1CCC(=O)N1`, the Potency entry is “inactive”.

Take `CC(CCC1(O)OC2CC3C4CC=C5CC(O[C@@H]6O[C@H](CO)[C@@H](O[C@@H]7O[C@H](CO)[C@@H](O)[C@H](O)[C@H]7O)[C@H](O)[C@H]6O[C@@H]6O[C@@H](C)[C@H](O)[C@@H](O)[C@H]6O)CCC5(C)C4CCC3(C)C2C1C)CO[C@@H]1O[C@H](CO)[C@@H](O)[C@H](O)[C@H]1O` (stereo partly specified): the activity change, negative = cytotoxicity is 1.45% [at 11.6 µM] (inactive).

Consider `CN([C@H]1c2cc(OCCCC(F)(F)F)ccc2OC(C)(C)[C@@H]1O)S(C)(=O)=O`, for which the Potency result was “inactive”.

Regarding `Cn1c(NC[C@@H](N)Cc2ccccc2)nc(-c2ccncc2)c(-c2ccc3ccccc3c2)c1=O`, the Potency result was “inactive”.

For `CCCCC(=O)N(Cc1ccc(-c2ccccc2-c2nn[nH]n2)cc1)C(C(=O)O)C(C)C` (stereo unspecified), the Potency result is “inactive”.

In the case of `Nc1nc(NCC2CCC(CNS(=O)(=O)c3cccc4ccccc34)CC2)nc2ccccc12` (stereo unspecified), the Potency result was “inactive”.

Regarding `COc1ccc(NS(=O)(=O)c2sc3ccc(Cl)cc3c2C)cc1N1CCNCC1`, the Potency result was “inactive”.

Consider `CCCCc1nc(Cl)c(CO)n1Cc1ccc(-c2ccccc2-c2nnn[nH]2)cc1`, for which the Potency result was “inactive”.

As for `CCC(=O)c1cc(-c2ccc(Cl)cc2)n(-c2ccc(S(N)(=O)=O)cc2)c1C`, the Potency entry is “inactive”.

Turning to `Cc1cc(N=Nc2ccc(S(=O)(=O)Nc3ccccn3)cc2)c(N)cc1O`, the Potency result is “inactive”.

`Cc1nnsc1C(=O)Nc1ccc(-n2nc(C(F)(F)F)cc2C(F)(F)F)cc1`: the Potency entry was “inactive”.

As to `Cc1cc(C)c(NC(=O)N(Cc2ccc3c(c2)Cc2ccccc2-3)C2CCCCCC2)c(C)c1`, the Potency entry was “inactive”.

In the case of `Fc1ccccc1CNCc1ccc(-c2ccnc3[nH]ccc23)cc1`, the Potency entry is “inactive”.

Take `CN(Cc1ccc(C(=O)O)cc1)c1ccc(OCc2c(-c3c(Cl)cccc3Cl)noc2C2CC2)nc1C(F)(F)F`: the Potency entry was “inactive”.

Consider `Cc1nc(C)c2c(n1)N(Cc1ccc(-c3ccccc3-c3nn[nH]n3)cc1)C(=O)CC2`, for which the Potency result was “inactive”.

Turning to `N#C[C@@H]1C[C@@H]2C[C@@H]2N1C(=O)[C@@H](N)C12CC3CC(CC(O)(C3)C1)C2`, the Potency entry is “inactive”.

As for `CS(=O)(=O)c1ccc(-c2cn3ccccc3n2)cc1`, the Potency is 10 µM (active).

As to `CCCCOc1ccc(-c2cncc(C(=O)NCc3cccnc3N3CCOCC3)c2)cc1Cl`, the Potency entry is “inactive”.
